Assay results published in PubChem BioAssay (NCI).
About 83,000 compounds went through this panel and 20% of them were active in at least one assay; those are over-represented in the sample as a whole.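 Assay: single dose, 48 h. Readout: percent growth (0 = no net growth; negative = cell death). Active: <10.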 A number with no mark means an inactive call. Calls of active or inactive are those of the source.

Legend:
Experiment in all cases: NCI-60 one-dose screen, 48 h (100 = growth as untreated, 0 = no growth, -100 = all killed)
Conditions in all cases: 10 µM unless noted
[1] = tested on: NCI-H23 lung
[2] = tested on: NCI-H226 lung
[3] = tested on: NCI-H322M lung
[4] = tested on: HOP-62 NSCLC
[5] = tested on: NCI-H460 lung
[6] = tested on: HOP-92 NSCLC
[7] = tested on: NCI-H522 lung
[8] = tested on: A549/ATCC NSCLC
[9] = tested on: 786-0 renal
[10] = tested on: COLO 205 colon

## C#CCn1cc(/C=N/Nc2nc(-c3ccc(Br)cc3)cs2)c2ccccc21
[1]
  growth: 86.7%
[2]
  growth: 94.7%
[3]
  growth: 93.6%
[4]
  growth: 97.5%
[5]
  growth: 97.3%
[6]
  growth: 88.9%
[7]
  growth: 88.9%
[8]
  growth: 97%
[9]
  growth: 105%
[10]
  growth: 115%

## C=C(C)[C@@H]1CC[C@]2(C(=O)O)CC[C@]3(C)[C@H](CC[C@@H]4[C@@]5(C)C/C(=C/c6ccccn6)C(=O)C(C)(C)[C@@H]5CC[C@]43C)[C@@H]12
[1]
  growth: 38.6%
[2]
  growth: 39.9%
[3]
  growth: 44.3%
[4]
  growth: 36.3%
[5]
  growth: 16.1%
[6]
  growth: 34.7%
[7]
  growth: 24.1%
[8]
  growth: 16.5%
[9]
  growth: 51.1%
[10]
  growth: 54.7%

## O=C(O)CC1CCN(c2ccc3nnc(Cl)n3n2)CC1
[1]
  growth: 93.9%
[2]
  growth: 98.7%
[3]
  growth: 96.2%
[4]
  growth: 93.3%
[5]
  growth: 108%
[6]
  growth: 96.2%
[7]
  growth: 96%
[8]
  growth: 103%
[9]
  growth: 100%
[10]
  growth: 107%

## CN1CCN(CC#CCn2c3c(c4ccccc42)C[C@]2(C)[C@H]4CC=C5[C@@H]6CC(C)(C)CC[C@]6(C(=O)N6CCOCC6)CC[C@@]5(C)[C@]4(C)CC[C@H]2C3(C)C)CC1
[1]
  growth: 74%
[2]
  growth: 85.7%
[3]
  growth: 94.9%
[4]
  growth: 91.7%
[5]
  growth: 17.6%
[6]
  growth: 22.5%
[7]
  growth: 97%
[8]
  growth: 41.9%
[9]
  growth: 76.3%
[10]
  growth: 87.3%

## Cc1cc2nc(C(Cl)Cl)nc(-c3ccc(S(=O)(=O)N(C)C)cc3)n2n1
[1]
  growth: 44.4%
[2]
  growth: 71.8%
[3]
  growth: 69.3%
[4]
  growth: 32.8%
[5]
  growth: 27.5%
[6]
  growth: 50%
[7]
  growth: 76.9%
[8]
  growth: 37%
[9]
  growth: 94.5%
[10]
  growth: 25.2%

## O=C1[C@H]2Cc3c([nH]c4ccccc34)[C@H](c3ccc(Cl)cc3)N2C(=O)CN1C1CCN(CC2CCCCC2)CC1
[1]
  growth: 75.8%
[2]
  growth: 88.2%
[3]
  growth: 93.6%
[4]
  growth: 79.7%
[5]
  growth: 35.5%
[6]
  growth: 70.5%
[7]
  growth: 71.5%
[8]
  growth: 64.4%
[9]
  growth: 75%
[10]
  growth: 51.4%

## O=C(Nc1cccc(Cl)c1)Nc1nc2cc([N+](=O)[O-])ccc2o1
[1]
  growth: 38.4%
[2]
  growth: 56.1%
[3]
  growth: 37.4%
[4]
  growth: 58%
[5]
  growth: 26.5%
[6]
  growth: -4.19% (active)
[7]
  growth: 18.2%
[8]
  growth: 44.6%
[9]
  growth: 44.2%
[10]
  growth: 75.1%

## Cc1ccccc1Nc1nc(SC(C)C)nc(-c2ccccc2)c1C#N
[1]
  growth: 31.7%
[2]
  growth: 81.1%
[3]
  growth: 70%
[4]
  growth: 37%
[5]
  growth: 45.5%
[6]
  growth: 64.5%
[7]
  growth: 73%
[8]
  growth: 102%
[9]
  growth: 10.6%
[10]
  growth: 119%

## Cc1cccc(N2CCN(C3=C(Cl)C(=O)c4ncccc4C3=O)CC2)c1
[1]
  growth: 55.3%
[2]
  growth: 90.3%
[3]
  growth: 93.8%
[4]
  growth: 83.3%
[5]
  growth: 58.4%
[6]
  growth: 144%
[7]
  growth: 26.7%
[8]
  growth: 93.8%
[9]
  growth: 104%
[10]
  growth: 90.4%

## CS(=O)(=O)c1ccc(/C(=N/N=C(N)N)c2ccc(Cl)cc2)cc1
[1]
  growth: 95.4%
[2]
  growth: 95.5%
[3]
  growth: 94.9%
[4]
  growth: 85.1%
[5]
  growth: 99.1%
[6]
  growth: 57.2%
[7]
  growth: 77.4%
[8]
  growth: 99.2%
[9]
  growth: 88.5%
[10]
  growth: 91.5%

## CC(C)(O)c1cncc(-c2ccc3ncc(C#N)c(N4CCc5cc(F)c(Cl)cc54)c3c2)c1
[1]
  growth: 26.8%
[2]
  growth: -6.33% (active)
[3]
  growth: 11%
[4]
  growth: 1.17% (active)
[5]
  growth: 11.1%
[6]
  growth: -8.73% (active)
[7]
  growth: -2.54% (active)
[8]
  growth: 6.02% (active)
[9]
  growth: 8.75% (active)
[10]
  growth: 14.5%

## CCCCCCOC(=O)c1cc(-c2ccc(F)cc2)nc2ccccc12
[1]
  growth: 90.3%
[2]
  growth: 91.2%
[3]
  growth: 94.9%
[4]
  growth: 94.4%
[5]
  growth: 103%
[6]
  growth: 65.9%
[7]
  growth: 82.8%
[8]
  growth: 101%
[9]
  growth: 107%
[10]
  growth: 107%

## CCN(CC)S(=O)(=O)c1ccc(-c2nc(C(Cl)Cl)nc3cc(C)nn23)cc1
[1]
  growth: 14.6%
[2]
  growth: 69.7%
[3]
  growth: 57.1%
[4]
  growth: 5.6% (active)
[5]
  growth: 8.65% (active)
[6]
  growth: -5.03% (active)
[7]
  growth: 56%
[8]
  growth: 0.55% (active)
[9]
  growth: 92.5%
[10]
  growth: -18.7% (active)

## O=C(N/N=C/c1cc2ccccc2nc1Cl)c1cc(-c2nc3ccccc3[nH]2)nc2ccccc12
[1]
  growth: 96.2%
[2]
  growth: 100%
[3]
  growth: 99.9%
[4]
  growth: 97.9%
[5]
  growth: 104%
[6]
  growth: 72.4%
[7]
  growth: 83.6%
[8]
  growth: 95.1%
[9]
  growth: 85.3%
[10]
  growth: 98.3%

## Clc1ccc2[nH]cc(-c3cncn3CCc3ccc4c(c3)OCO4)c2c1
[1]
  growth: 62.9%
[2]
  growth: 56.8%
[3]
  growth: 75.5%
[4]
  growth: 85.5%
[5]
  growth: 81.6%
[6]
  growth: 9.07% (active)
[7]
  growth: 69.2%
[8]
  growth: 73.2%
[9]
  growth: 73.7%
[10]
  growth: 80.5%

## COc1ccccc1N1CCN(C2=C(Cl)C(=O)c3ncccc3C2=O)CC1
[1]
  growth: 56.3%
[2]
  growth: 91%
[3]
  growth: 92.4%
[4]
  growth: 93.4%
[5]
  growth: 75%
[6]
  growth: 135%
[7]
  growth: 9.14% (active)
[8]
  growth: 112%
[9]
  growth: 107%
[10]
  growth: 106%

## COc1ccc([C@H]2C(=O)N(c3cc(OC)c(OC)c(OC)c3)[C@@H]2c2ccc(OC)c(O)c2)cc1
[1]
  growth: 24.4%
[2]
  growth: 41.8%
[3]
  growth: 43.3%
[4]
  growth: 26.7%
[5]
  growth: 4.38% (active)
[6]
  growth: 6.76% (active)
[7]
  growth: -49.2% (active)
[8]
  growth: 21.6%
[9]
  growth: 6.39% (active)
[10]
  growth: -76.1% (active)

## C#C[C@]1(O)CC[C@H]2[C@@H]3CC=C4c5sc(Nc6cc(Cl)ccc6OC)nc5CC[C@]4(C)[C@H]3CC[C@@]21C
[1]
  growth: 33.4%
[2]
  growth: 52.4%
[3]
  growth: 53.2%
[4]
  growth: 32.5%
[5]
  growth: 17%
[6]
  growth: -0.0409% (active)
[7]
  growth: 52.8%
[8]
  growth: 28.7%
[9]
  growth: -32.3% (active)
[10]
  growth: 21.8%

## Cc1[nH]c(C(=O)Nc2ccc(C(N)=O)cc2N2CCOC(C)C2)c(Cl)c1Cl (stereo not given)
[1]
  growth: 96.2%
[2]
  growth: 89.9%
[3]
  growth: 95.1%
[4]
  growth: 98.4%
[5]
  growth: 102%
[6]
  growth: 107%
[7]
  growth: 95.1%
[8]
  growth: 99.6%
[9]
  growth: 92.9%
[10]
  growth: 124%

## NC(=O)c1c(NC(=O)c2ccc(C(F)(F)F)cc2)sc2c1CCC(=O)C2
[1]
  growth: -6.8% (active)
[2]
  growth: -24% (active)
[3]
  growth: 92.1%
[4]
  growth: 13.5%
[5]
  growth: 19.1%
[6]
  growth: -25.3% (active)
[7]
  growth: -25.9% (active)
[8]
  growth: 12.1%
[9]
  growth: 24.5%
[10]
  growth: -64.7% (active)

## O=C(CCCCCCNC(=O)C(O)(O)C(F)(F)F)Nc1ccc(-c2ccccc2)cc1
[1]
  growth: 9.87% (active)
[2]
  growth: 39.4%
[3]
  growth: 28.2%
[4]
  growth: -4.5% (active)
[5]
  growth: 7.65% (active)
[6]
  growth: -13.6% (active)
[7]
  growth: -30.9% (active)
[8]
  growth: 8.66% (active)
[9]
  growth: 22.8%
[10]
  growth: -61.9% (active)

## CCCC/C(=C\c1ccc(O)c(O)c1)C(=O)NC(Cc1ccccc1)C(=O)C(=O)NCCc1ccc(OC)cc1 (stereo not given)
[1]
  growth: 92.2%
[2]
  growth: 92.7%
[3]
  growth: 100%
[4]
  growth: 98.2%
[5]
  growth: 102%
[6]
  growth: 86.2%
[7]
  growth: 87.7%
[8]
  growth: 103%
[9]
  growth: 104%
[10]
  growth: 110%

## Cc1ccc2c(n1)C(=O)C(Cl)=C(Nc1ccc(C(F)(F)F)cc1)C2=O
[1]
  growth: 68.5%
[2]
  growth: 89.5%
[3]
  growth: 107%
[4]
  growth: 97.2%
[5]
  growth: 101%
[6]
  growth: 71.3%
[7]
  growth: -18.8% (active)
[8]
  growth: 102%
[9]
  growth: 34%
[10]
  growth: 16.7%

## O=c1oc2ccc(-c3ccc(F)cc3F)cc2c(=O)n1-c1ccc(Br)cc1F
[1]
  growth: 60%
[2]
  growth: 77.8%
[3]
  growth: 71.7%
[4]
  growth: 82.9%
[5]
  growth: 45.9%
[6]
  growth: -19.3% (active)
[7]
  growth: 12.1%
[8]
  growth: 84.4%
[9]
  growth: 95.2%
[10]
  growth: 121%

## CC(O)c1cccc(/C(N)=N/C(N)=N/c2nc3ccccc3s2)c1 (stereo not given)
[1]
  growth: 91.6%
[2]
  growth: 85.9%
[3]
  growth: 97.4%
[4]
  growth: 98.6%
[5]
  growth: 85.4%
[6]
  growth: 97.6%
[7]
  growth: 96.9%
[8]
  growth: 82%
[9]
  growth: 101%
[10]
  growth: 109%

## CCn1c2ccc(/C=N/N(C)S(=O)(=O)CCN(C)C)cc2c2cc(/C=N/N(C)S(=O)(=O)CCN(C)C)ccc21
[1]
  growth: 43.4%
[2]
  growth: 40.8%
[3]
  growth: 80.8%
[4]
  growth: 101%
[5]
  growth: 73.5%
[6]
  growth: 42.4%
[7]
  growth: 36%
[8]
  growth: 84.5%
[9]
  growth: 50.3%
[10]
  growth: 92.8%

## O=C(Nc1ccccc1)Nc1nc2ccc([N+](=O)[O-])cc2[nH]1
[1]
  growth: 39.5%
[2]
  growth: 55.4%
[3]
  growth: 58.5%
[4]
  growth: 105%
[5]
  growth: 44.1%
[6]
  growth: -5.31% (active)
[7]
  growth: 28.4%
[8]
  growth: 56.7%
[9]
  growth: 67.5%
[10]
  growth: 88.7%
